Screens as filed in PubChem BioAssay.
SKKanGAS inh: inhibitors of SKKanGAS S. pyogenes growth in kanamycin (SK-promoter or general growth effect); BacTiter-Glo, 6 h; inhibition, % at 7.5 µM; 300,000 compounds, 1.3% hits;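 active = mean replicate score, as percent of positive control median, at least 50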;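 also: strain carries kanamycin resistance gene driven by streptokinase promoter and grows in 40 µg/ml kanamycin; loss of luminescence reflects streptokinase promoter inhibition or plain growth inhibition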
tim10-1 inh: tim10-1 yeast growth inhibition; inhibition, % at 20 µM; AID 463190; S. cerevisiae tim10-1 ts strain growth, BacTiter-Glo, 24 h; 330,000 compounds, 2.2% hits;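 active = inhibition of at least 40%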;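 also: mutant grown at 25 °C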
TIM10 inh: inhibits growth of TIM10 yeast strain | S. cerevisiae TIM10 strain growth, BacTiter-Glo luminescence, 24 h | inhibition, % at 10 µM | 330,000 compounds, 1.4% hits | AID 463195;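 active = inhibition of 40% or more at the single tested concentration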;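 also: wild-type TIM10 isogenic control strain grown at permissive 25 °C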
tim23-1 inh: tim23-1 yeast growth inhibition; inhibition, % at 20 µM; 330,000 compounds, 1.3% hits; S. cerevisiae tim23-1 growth, BacTiter-Glo luminescence, 24 h;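 active = growth inhibition of the mutant yeast at or above 50%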;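 also: temperature-sensitive mutant grown at 25 °C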
PfHsp90 set2: reduces growth (ATP signal) of yeast expressing P. falciparum Hsp90. S. cerevisiae expressing PfHsp90, BacTiter-Glo ATP, 48 h; yeast lacking PDR1 and PDR3 efflux regulators. 310,000 compounds, 0.32% hits. inhibition, % at 9.4 µM;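 active = every replicate shows inhibition above about 80%, whatever the replicate mean, limit read from the data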
ATG4B inhibitor: inhibitors of human ATG4B cysteine protease | inhibition, % at 8.33 µM | Q9Y4P1 | 340,000 compounds, 0.51% hits | ATG4B cleavage of LC3-PLA2, NBD-HPC fluorescence, 1 h; in the data active = inhibition above about 40%
Target sequence (Q9Y4P1 whole entry, looked up): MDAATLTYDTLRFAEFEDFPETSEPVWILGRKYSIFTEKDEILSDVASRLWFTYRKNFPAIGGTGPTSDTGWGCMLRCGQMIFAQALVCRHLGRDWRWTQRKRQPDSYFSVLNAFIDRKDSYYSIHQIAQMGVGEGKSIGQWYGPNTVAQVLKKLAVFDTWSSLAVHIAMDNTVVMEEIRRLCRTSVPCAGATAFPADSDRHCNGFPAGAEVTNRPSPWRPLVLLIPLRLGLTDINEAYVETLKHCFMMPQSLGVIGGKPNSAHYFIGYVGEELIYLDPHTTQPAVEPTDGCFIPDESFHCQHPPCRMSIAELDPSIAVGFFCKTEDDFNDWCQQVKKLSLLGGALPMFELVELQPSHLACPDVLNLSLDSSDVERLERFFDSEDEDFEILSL
tim10 confirm: TIM10 yeast growth inhibition, confirmed; shares compounds with TIM10 inh; S. cerevisiae tim10 strain growth, BacTiter-Glo luminescence, 24 h; inhibition, % at 10 µM; 4,600 compounds, 63% hits; AID 463215;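 active = inhibition of yeast growth at or above a set limit in either of two replicates at 10 µM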; also: this counterscreen used the strain with wild-type TIM10
Each line names hits and unclear results; the compound was inactive in the other large screens (follow-up assays come after a bar, where shown). The list is not random: actives were taken first. Their share in the collection is about 4.7%.

CCN(CC(=O)Nc1cccc(C(C)=O)c1)S(=O)(=O)c1ccc(OC)cc1	none
CC(=O)Oc1ccc2ccccc2c1C(NC(=O)Cc1ccccc1)c1ccc(Cl)cc1 (stereo unspecified)	TIM10 inh 40 | tim10 confirm inactive
Cc1ccccc1C1=N/C(=C/c2cccs2)C(=O)O1	TIM10 inh 51 (no result: PfHsp90 set2) | tim10 confirm inactive
CC1Cc2ccccc2N1C(=O)C1CCCN(S(=O)(=O)c2cccc3nsnc23)C1 (stereo unspecified)	TIM10 inh 44 | tim10 confirm inactive
CC(C)[C@H](NS(=O)(=O)c1cccc(Cl)c1)C(=O)OCC(=O)N1CCN(c2ccccc2)CC1	TIM10 inh 47 | tim10 confirm inactive
O=C(O)CCCCCNS(=O)(=O)c1ccc2c(c1)OCCO2	none
COc1ccc(N=Cc2nc(-c3ccccc3)oc2OC(=O)c2ccccc2)cc1	TIM10 inh 50 | tim10 confirm 32
Cc1sc2ncnc(SCc3ccc(C(=O)O)cc3)c2c1C	none
O=C(Nc1nccs1)c1ccc(-c2ccc(Cl)cc2Cl)o1	none
O=C(c1cnn2c1NC(c1ccc(Br)cc1)CC2C(F)(F)F)N1CCN(C23CC4CC(CC(C4)C2)C3)CC1 (stereo unspecified)	TIM10 inh 42 (no result: PfHsp90 set2) | tim10 confirm inactive
CC1(C)C([N+](=O)[O-])C(c2ccc(Cl)cc2)NC(c2ccc(Cl)cc2)C1[N+](=O)[O-] (stereo unspecified)	TIM10 inh 42 | tim10 confirm 38
CCOP(=O)(OCC)C(Nc1ccccc1)c1ccccc1C(F)(F)F (stereo unspecified)	none
COc1ccc(-c2sc(NC(C)=O)nc2-c2ccccc2)cc1	none
COc1ccccc1Nc1nc(Cl)nc(NC(C)(C)C)n1	TIM10 inh 42 | tim10 confirm inactive
O=C(NCc1nc(-c2ccc(Cl)cc2)no1)c1ccc2c(c1)OCO2	TIM10 inh 43 | tim10 confirm inactive
CCOC(=O)C1=C(C)N(C)C(=S)NC1c1cccc(Cl)c1Cl (stereo unspecified)	TIM10 inh 48 | tim10 confirm inactive
Cn1c(=O)n(Cc2ccccc2)c(=O)c2c1nc1n2CCCN1C1CCCCC1	TIM10 inh 41 | tim10 confirm inactive
C=CCNC(=S)N/N=C/c1cccc([N+](=O)[O-])c1	TIM10 inh 47 | tim10 confirm 40
O=C1c2ccccc2-c2nnc(-c3ccc(O)cc3)cc21	TIM10 inh 50 | tim10 confirm 31
CC1=CC(=O)C(C(C)C)=C/C1=N/OC(=O)c1cccc([N+](=O)[O-])c1	TIM10 inh 43 | tim10 confirm 32
CCc1cccc(CC)c1NC(=O)COC(=O)CCc1cc(OC)c(OC)c(OC)c1	none
CCNC(=O)N(CCOC)CC1CCCN(C2Cc3ccccc3C2)C1 (stereo unspecified)	TIM10 inh 51 | tim10 confirm inactive
COc1cc(C)c(Cl)cc1S(=O)(=O)n1cnc2ccccc21	none
Cc1cccc(CN2CCN(C(=S)Nc3ccccc3)CC2)c1	none
CC1(C(=O)N2CC3(CC(c4cccc(NC(=O)CC(c5ccccc5)c5ccccc5)c4)=NO3)C[C@@H]2C(N)=O)CC1 (stereo partly specified)	TIM10 inh 96 | tim10 confirm inactive
O=C(CCCN1C(=O)/C(=C\c2ccco2)SC1=S)Nc1ccc(O)cc1C(=O)O	none
CC(C)(C)c1csc(NC(=O)Nc2ccccc2)n1	none
COc1cc(OC)cc(C(=O)NC(=S)NCCc2ccccc2)c1	TIM10 inh 44 | tim10 confirm inactive
COc1ccc2nc3sc(C(=O)N4CCN(C)CC4)cc3cc2c1	none
CCN(CC)CCn1c(SCC(=O)NCc2ccco2)nc2c(sc3ccccc32)c1=O	none (no result: PfHsp90 set2)
CCCCC/C=C/C1=CC(=O)C[C@H](c2ccc(OC)cc2)C1	none (no result: SKKanGAS inh)
COc1ccccc1N/C=C/c1onc(C)c1[N+](=O)[O-]	none
Cc1ccc(F)cc1NC(=O)CN1CCN(c2ccccn2)CC1	none
Oc1ccc(Cl)cc1CNc1ccc(Br)cn1	TIM10 inh 47 (no result: PfHsp90 set2) | tim10 confirm inactive
CCCCC(O)(c1ccc(F)cc1)C(CN1CCOCC1)c1ccc(Cl)cc1 (stereo unspecified)	none
Cc1ccc2c(c1)nnn2C1CCN(S(=O)(=O)c2ccc(C(=O)NC3CCCC3)cc2)CC1	none (no result: PfHsp90 set2)
Cn1ncc(C#N)c1NC(=O)C1CC(c2c(F)cccc2Cl)=NO1 (stereo unspecified)	none
Cc1ccc(C)c(S(=O)(=O)NCc2ccc(C(=O)N3CCOCC3)cc2)c1	none
S=C(NCc1cccs1)Nc1cc(Cl)cc(Cl)c1	SKKanGAS inh 66, TIM10 inh 47 | tim10 confirm 56
O=C(COC(=O)c1ccccc1C(=O)N1CCN(c2ccccc2)CC1)Nc1ccc(F)cc1	none
Oc1[nH]c2ccccc2c1N=Nc1nc(Nc2ccccc2)nc(N2CCOCC2)n1	none
COc1ccccc1N(C)S(=O)(=O)c1ccc(C(=O)NCCc2ccc(F)cc2)cc1	TIM10 inh 46 | tim10 confirm 51
COc1ccccc1N1CCN(C(=O)c2ccc([N+](=O)[O-])s2)CC1	TIM10 inh 43 | tim10 confirm inactive
O=C(COc1cccc2ccccc12)Nc1nc2ccccc2[nH]1	TIM10 inh 41 (no result: SKKanGAS inh) | tim10 confirm inactive
Fc1ccc2[nH]c3c(c2c1)CN(C(=S)NCc1ccccc1)CC3	TIM10 inh 41 | tim10 confirm 38
Oc1ccc(/C=N/n2c3ccccc3c3ccccc32)cc1	SKKanGAS inh 71, TIM10 inh 44 | tim10 confirm 75
CCOC(=O)c1c(S(=O)(=O)NCC(=O)NCc2ccccc2Cl)c(C)n(C)c1C	none
O=S(=O)(c1ccc(NC(=S)NC2CC2)cc1)N1CCOCC1	none
CCn1c(SC)nc2c(c1=O)SC(C)C2 (stereo unspecified)	none (no result: PfHsp90 set2)
O=C(Nc1nccs1)c1csc2c1CCCC2	TIM10 inh 57 | tim10 confirm 44
COCc1[nH]nc2c1C(c1sccc1C)C(C#N)=C(N)O2 (stereo unspecified)	TIM10 inh 53 | tim10 confirm 28
c1nc(Nc2ccc(N3CCOCC3)cc2)c2ccsc2n1	none
Cc1ccc2nc(-c3sc4nc(C)ccc4c3N)[nH]c2c1	TIM10 inh 63 | tim10 confirm 48
S=c1[nH]nc(COc2ccc(Cl)cc2)n1C1CCCCC1	TIM10 inh 40 | tim10 confirm inactive
O/N=C/c1ccccc1OCc1ccccc1Cl	none
COc1cc(C2C3C(=O)N(c4ccccc4)C(=O)C3ON2c2ccccc2)cc(OC)c1OC (stereo unspecified)	none (no result: PfHsp90 set2)
O=C(O)c1cc(N/C(=N\S(=O)(=O)c2ccc(F)cc2)c2ccccc2)ccc1O	none (no result: SKKanGAS inh)
Oc1cc(NCCc2cccnc2)cc2cccnc12	none (no result: SKKanGAS inh)
O=C(c1ccc([N+](=O)[O-])cc1)N1CCc2ccccc2C1	none
NS(=O)(=O)c1cccc(NC(=O)CSc2nnc(-c3ccncc3)n2C2CC2)c1	none (no result: SKKanGAS inh)
